Screens as filed in PubChem BioAssay.
Marburg entry inh: blocks Marburg virus binding to or entry into cells | Marburg virus pseudotyped entry inhibition, cell reporter | Potency, µM (series often up to 37.8 µM), for the others: top-dose activity change, negative = inhibition, usual class: inhibitors | 300,000 compounds, 1.8% hits; calls by dose curve; tested in HEK293 cells; also: potency is read from the fitted curve at half-maximal effect; % is scaled to controls: 0 for no effect and ±100 for the full control effect
Lassa entry inh: blocks Lassa virus binding to or entry into cells | Lassa virus pseudotype entry inhibition, cell reporter | AID 540256 | Potency, µM (highest dose often 37.9 µM), without a hit: at the top dose activity change, negative = inhibition, hits mostly inhibitors | 300,000 compounds, 1.2% hits; calls by dose curve; tested in HEK293 cells; also: potency is read from the fitted curve at half-maximal effect; % is scaled to controls: 0 for no effect and ±100 for the full control effect; nearly all actives have a fitted effect of over 50% in size
Cycloheximide cs: affects cycloheximide protein synthesis inhibition readout, counter-screen; cell reporter, cycloheximide protein synthesis inhibition counterscreen; max response, %; 300,000 compounds, 12% hits; in the data active = max response mostly above about 13%, no sharp cut-off; inactive = mostly below about 14%; also: read at 38.3 µM for the half of the compounds with a filed dose; 0% is about no effect
Pf growth 48h: inhibits P. falciparum growth in the first generation, 48 h | P. falciparum luciferase growth in erythrocytes, 48 h | Potency, µM (titrated, usually from 28.7 µM), without a hit: at the top dose activity change, negative = inhibition, actives largely listed as inhibitors | 310,000 compounds, 5.9% hits | AID 504832; also: potency is read from the fitted curve at half-maximal effect; % is scaled to controls: 0 for no effect and ±100 for the full control effect
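In quantitative HTS format, infected erythrocytes bearing luciferase-reporter parasites were treated for a single generation at 37 C. Luminescence after adding detection reagent served as the growth measure.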
Shiga inhibitor: blocks Shiga toxin action in Vero cells | 290,000 compounds, 9.2% hits | Vero cells, Shiga toxin protein synthesis inhibition reporter | AID 2315 | inhibition, % at 38.7 µM; in the data active = inhibition mostly above about 28%, no sharp cut-off; inactive = mostly below about 43%; also: 0% is about no effect
Pf growth 96h: P. falciparum growth inhibition at 96 hour, primary screen for plastid delayed-death inhibitors; 320,000 compounds, 6.9% hits; P. falciparum luciferase reporter growth, 96 h; Potency, µM (top dose mostly 28.7 µM), for the others: at the top dose activity change, negative = inhibition, hits mostly inhibitors; also: potency is read from the fitted curve at half-maximal effect; % is scaled to controls: 0 for no effect and ±100 for the full control effect
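Luminescence readout: decreased luciferase signal marks inhibited growth of reporter-expressing P. falciparum in infected red cells (2% hematocrit, 0.05% parasitemia final), exposed to compound two generations (96 h, 37 C, 5% CO2).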
Numbers without * were called inactive; [ ] = remark or other dose. Hits are enriched below; roughly 19% of the tested compounds scored in any of these assays. Unless noted, calls follow the shape of the dose curve; as a rule, active = well fitted inhibition curve with a large enough effect; inconclusive = small, poorly fitted or top-dose-only effect, or another doubt; inactive = no such curve, though single readings can be large or run the other way.

For CC(=O)c1cccc(NC(=O)c2ccc(C(=O)Nc3cccc(C(C)=O)c3)nc2)c1 the results were Marburg entry inh 3%, Lassa entry inh -7%, Cycloheximide cs -4, Pf growth 48h 4%, Shiga inhibitor 39 and Pf growth 96h inconclusive.
For Cc1ccc(NC(=S)NCCc2cnc[nH]2)cc1C the results were Marburg entry inh 0%[46.1 µM], Lassa entry inh 25%[46.1 µM], Cycloheximide cs -2, Pf growth 48h 2%, Shiga inhibitor -8 and Pf growth 96h 33%.
`CCN(CC)S(=O)(=O)c1cccc(C(=O)N[C@H](C(=O)NNC(=O)c2ccccc2)C(C)C)c1` gave Marburg entry inh -3%, Lassa entry inh 3%, Cycloheximide cs 8, Pf growth 48h inconclusive, Shiga inhibitor -6 and Pf growth 96h inconclusive.
Screening O=C(O)/C=C/C(=O)Nc1ccccc1-c1ccccc1NC(=O)/C=C/C(=O)O returned Marburg entry inh 3%, Lassa entry inh inconclusive, Cycloheximide cs -1, Pf growth 48h 0%, Shiga inhibitor -5 and Pf growth 96h inconclusive.
Screening COC(=O)c1sc(NC(=O)c2cc(C)on2)nc1C returned Marburg entry inh 5%[46.1 µM], Lassa entry inh 27%[46.1 µM], Cycloheximide cs 27*, Pf growth 48h 60%, Shiga inhibitor 36* and Pf growth 96h 86%.
`Cc1cc(C(=O)CSc2nnnn2C)c(C)n1Cc1ccco1` gave Cycloheximide cs 71*, Pf growth 48h 86%, Shiga inhibitor 87* and Pf growth 96h 88%.
`CC(C)c1nc(SCC(=O)Nc2ccc(N(C)C)cc2)c2ccccc2n1` gave Cycloheximide cs 12, Pf growth 48h 12µM*, Shiga inhibitor -5 and Pf growth 96h 27%.
For Cc1ccc(S(=O)(=O)N2CCOCC2)c(C)c1NS(C)(=O)=O the results were Marburg entry inh -10%, Lassa entry inh inconclusive, Cycloheximide cs -3, Pf growth 48h 9%, Shiga inhibitor -1 and Pf growth 96h 42%.
`CN1C=CC(=C2C(=O)c3ccccc3C2=O)C=C1` gave Marburg entry inh 1%, Cycloheximide cs 38*, Shiga inhibitor 88 and Pf growth 96h inconclusive.
For O=C(NCc1ccccc1)C1CCCN(C(=O)c2ccc(F)cc2)C1 (stereo not drawn) the results were Marburg entry inh -1%, Lassa entry inh 4%, Pf growth 48h -6% and Pf growth 96h -2%.
Screening CC(C)(C)c1cc(-c2n[nH]c(=S)n2-c2ccccc2F)n[nH]1 returned Marburg entry inh inconclusive, Lassa entry inh 12%, Cycloheximide cs 40*, Pf growth 48h 26%, Shiga inhibitor 74* and Pf growth 96h 14%.
Screening CCNC(=S)N/N=C/c1ccc(F)cc1 returned Cycloheximide cs 0, Pf growth 48h -1%, Shiga inhibitor -9 and Pf growth 96h inconclusive.
`O=C(c1ccc(Cl)cc1)N1CCc2ccccc21` gave Cycloheximide cs 33*, Pf growth 48h 6%, Shiga inhibitor 46 and Pf growth 96h inconclusive.
`O=C(CSc1nc2ccccc2[nH]1)NCc1ccc2c(c1)OCO2` gave Marburg entry inh 7%, Lassa entry inh 21%, Cycloheximide cs -5, Pf growth 48h 16%, Shiga inhibitor -1 and Pf growth 96h 4.1µM*.
For Cc1cc(C(=O)CSc2nnnn2-c2ccc(O)cc2)c(C)n1C the results were Marburg entry inh -22%[46.1 µM], Lassa entry inh inconclusive, Cycloheximide cs 25*, Pf growth 48h 6%, Shiga inhibitor 66* and Pf growth 96h -14%.
Screening Cc1ccc2cc(/C=C(\C#N)C(N)=O)c(N3CCCCC3)nc2c1 returned Marburg entry inh -18%, Lassa entry inh 10%, Cycloheximide cs 2, Pf growth 48h -4%, Shiga inhibitor 13 and Pf growth 96h -11%.
`CCOC(=O)c1nn(-c2ccc3c(c2)CCN3C(C)=O)cc1O` gave Marburg entry inh inconclusive, Lassa entry inh inconclusive, Cycloheximide cs 21, Pf growth 48h 110%, Shiga inhibitor 40 and Pf growth 96h -7%.
COc1ccc(C2CC(c3ccc(OC)cc3OC(C)=O)=NN2C(=O)c2ccccc2)cc1 (stereo not drawn) was read as Marburg entry inh inconclusive, Lassa entry inh inconclusive, Cycloheximide cs 14*, Pf growth 48h 0%[0.00184 µM], Shiga inhibitor 37 and Pf growth 96h inconclusive.
